The campaign covered roughly 48,000 compounds. About 13,000 (27%) showed an effect of 50% or more. The list shows a part of the results.
system: Wolbachia pipientis; test: Anti-Wolbachia Cell-Based Screen; assay type: functional; set-up: scale not given: in the data most compounds retested in dose-response had high values; details: 5 µM

Compared with `CCC(CC)C(=O)NCC1(NC(C)c2ccccc2)CCOCC1` (stereo not given), `Cc1ccc(OCCNC(=O)C2CCOCC2)c(C)c1` is higher in “Percent Effect” value: -13.17% for the first, -7.551% for the second.

First: COc1ccc(C)cc1CCNS(C)(=O)=O
Second: Cc1ccc(S(=O)(=O)N(C)CC(C)O)c(F)c1 (stereo not given)
The “Percent Effect” value of the first is lower: 4.512% for the first, 4.809% for the second.

Going from `COC1CC2(CCN(Cc3nccn3C)CC2)C1.O=C(O)C(F)(F)F` to `CCOC1CC2(CCN(Cc3nccn3C)CC2)C1.O=C(O)C(F)(F)F`, the “Percent Effect” value falls from 5.077% to 2.92%.

Going from `Cn1ccnc1CN1CCC2(CC1)COCCN(S(C)(=O)=O)C2.O=C(O)C(F)(F)F` to `Cn1cncc1CN1CCC2(CC1)COCCN(S(C)(=O)=O)C2.O=C(O)C(F)(F)F`, the “Percent Effect” value rises from 104.9% to 124.1%.

Going from `CN1CCOCC2(CCN(Cc3ccc[nH]3)CC2)C1.O=C(O)C(F)(F)F.O=C(O)C(F)(F)F` to `Cn1ccnc1CN1CCC2(CC1)CCN(Cc1ccoc1)C2.O=C(O)C(F)(F)F.O=C(O)C(F)(F)F`, the “Percent Effect” value falls from -3.282% to -4.24%.

Going from `O=C(O)C(F)(F)F.O=S(=O)(C1CC1)N1CCOCC2(CCN(c3ccccn3)C2)C1` (stereo not given) to `Cn1ccnc1CN1CCC2(COCCN(S(=O)(=O)C3CC3)C2)C1` (stereo not given), the “Percent Effect” value rises from 8.73% to 106.3%.

First: Cn1ccnc1CN1CCC2(COCCN(Cc3ccsc3)C2)C1 (stereo not given)
Second: Cn1ccnc1CN1CCC2(CC1)COCCN(c1ncccn1)C2
The “Percent Effect” value of the first is lower: 14.38% for the first, 118.1% for the second.

First: CS(=O)(=O)N1CCOCC2(CN(Cc3nccs3)CCO2)C1.O=C(O)C(F)(F)F (stereo not given)
Second: Cn1ccnc1CN1CCC2(CC1)COC2.O=C(O)C(F)(F)F
The “Percent Effect” value of the first is lower: 6.136% for the first, 97.83% for the second.

Compared with `COc1cnc(N2C[C@H](CO)C[C@H](CN3CCOCC3)C2)nc1`, `c1cnc(N2CCOCC3(CCN(c4cnccn4)CC3)C2)nc1` is lower in “Percent Effect” value: -6.58% for the first, -29.45% for the second.

Compared with `Cc1ccc(CN(C(=O)C(C)S(C)(=O)=O)C2CC2)cc1C` (stereo not given), `CC(O)CN1CCC(CNCc2ccc(S(C)(=O)=O)cc2)CC1` (stereo not given) is higher in “Percent Effect” value: -15.47% for the first, -7.013% for the second.

Compared with `CCc1ncc(C(=O)NC(C)(C)C(=O)OC)s1`, `COC(=O)C(NC(=O)c1ccc(C)cc1C)c1cccnc1` (stereo not given) is higher in “Percent Effect” value: -4.518% for the first, 2.23% for the second.

Compared with `COCC1CC2(CCN(Cc3nccn3C)CC2)CN1c1ncccn1.O=C(O)C(F)(F)F` (stereo not given), `COCC(=O)N1CCCC2(CCN(CCN3CCCC3)CC2)C1.O=C(O)C(F)(F)F.O=C(O)C(F)(F)F` is higher in “Percent Effect” value: -8.738% for the first, 18.87% for the second.

Compared with `Cn1cc2ncn(CCNc3cccnc3)c(=O)c2n1`, `CC(CNC(=O)c1cccnc1Oc1cccnc1)N(C)C` (stereo not given) is lower in “Percent Effect” value: -8.591% for the first, -15.37% for the second.

Going from `Cc1csc(C2CCCCN2C(=O)c2cn[nH]c2C)n1` (stereo not given) to `Cc1csc(C2CCCCN2C(=O)c2c[nH]c(C)n2)n1` (stereo not given), the “Percent Effect” value falls from 83.45% to 62.15%.

First: Cc1csc(C2CCCCN2C(=O)c2cc(C)n(C)n2)n1 (stereo not given)
Second: Cc1cccc(C(=O)N2CCCCC2c2nc(C)cs2)n1 (stereo not given)
The “Percent Effect” value of the first is higher: 98.18% for the first, 80.1% for the second.

Going from `Cc1cncc(C(=O)N2CCCCC2c2nc(C)cs2)c1` (stereo not given) to `Cc1cnc(C(=O)N2CCCCC2c2nc(C)cs2)cn1` (stereo not given), the “Percent Effect” value rises from 6.279% to 81.82%.

Going from `Cc1csc(C2CCCCN2C(=O)c2cnn3ccc(C)nc23)n1` (stereo not given) to `Cc1ccc(CC(=O)N2CCCCC2c2nc(C)cs2)cn1` (stereo not given), the “Percent Effect” value rises from 2.073% to 2.602%.

Compared with `COc1ccc(C(=O)N2CCCCC2c2nc(C)cs2)nn1` (stereo not given), `COc1ccc(Oc2ncccc2C(N)=O)cc1CN1CCCC1` is lower in “Percent Effect” value: -5.655% for the first, -15.13% for the second.

Going from `CC(C)(C)c1ccc(C2(C(=O)NCCS(N)(=O)=O)CC2)cc1` to `CCc1ccc(S(=O)(=O)N2Cc3c(CN(C)C)nn(C)c3C2)cc1.O=C(O)C(F)(F)F`, the “Percent Effect” value rises from -15.99% to 97.57%.

Compared with `CN(Cc1ccco1)C(=O)C1CSCN1C(=O)c1cccnc1` (stereo not given), `CN(Cc1ccco1)C(=O)C1CSCN1C(=O)c1cccs1` (stereo not given) is higher in “Percent Effect” value: 0.06211% for the first, 104.7% for the second.

Going from `CN(Cc1ccco1)C(=O)[C@H]1CSCN1C(=O)OC(C)(C)C` to `CCOCC(=O)N1CSCC1C(=O)N(C)Cc1ccco1` (stereo not given), the “Percent Effect” value rises from 12.78% to 113.6%.

First: CN(Cc1cc(-c2cccnc2)no1)C(=O)[C@@H]1CSCN1C
Second: Cc1ccc(CC(=O)N2CSCC2C(=O)N(C)Cc2ccco2)o1 (stereo not given)
The “Percent Effect” value of the first is lower: -21.19% for the first, 8.524% for the second.

First: CN(Cc1ccco1)C(=O)NCC(c1cccs1)N(C)C (stereo not given)
Second: CN(Cc1ccco1)C(=O)C1CSCN1C(=O)C1CCC1 (stereo not given)
The “Percent Effect” value of the first is lower: 1.793% for the first, 111.9% for the second.

Going from `Cn1c(CN2CCCC2c2noc(C3CC3)n2)cc(=O)n(C)c1=O` (stereo not given) to `CC(C)(C)c1nnc(CN2CCCC2c2noc(C3CC3)n2)o1` (stereo not given), the “Percent Effect” value rises from -13.43% to 9.354%.

Compared with `CCc1n[nH]c(C2CN(C(=O)c3cc(C4CC4)on3)CCO2)n1` (stereo not given), `CCCc1n[nH]c(C2CN(C(=O)c3cc(C4CC4)on3)CCO2)n1` (stereo not given) is lower in “Percent Effect” value: 117.8% for the first, 114.4% for the second.

Compared with `O=S(=O)(c1c(Cl)nc2sccn12)N1CCC2(CCNCC2)C1`, `Cc1nc2n(n1)CCN(S(=O)(=O)c1ccc(Cl)cc1)C2` is lower in “Percent Effect” value: -2.285% for the first, -10.09% for the second.

First: CC(C)(C)CN[C@@H]1CO[C@H](CNC(=O)C2CCCC2)[C@H]1O
Second: CCc1cc(CNC(=O)N(C2CC2)C(C)c2ccco2)on1 (stereo not given)
The “Percent Effect” value of the first is lower: -14.33% for the first, -6.882% for the second.

Compared with `Cc1ccc(S(=O)(=O)N2Cc3c(CN(C)C)nn(C)c3C2)cc1`, `COc1ccc(S(=O)(=O)N2Cc3c(CN(C)C)nn(C)c3C2)cc1.O=C(O)C(F)(F)F` is higher in “Percent Effect” value: -16.71% for the first, -0.8573% for the second.

Going from `CCc1ccc(NC(=O)N2Cc3c(CN(C)C)nn(C)c3C2)cc1.O=C(O)C(F)(F)F` to `Cc1ccc(CS(=O)(=O)N2Cc3c(CN(C)C)nn(C)c3C2)cc1.O=C(O)C(F)(F)F`, the “Percent Effect” value rises from -20.31% to 96.76%.

Compared with `CN(C)Cc1nn(C)c2c1CN(C(=O)c1ccc[nH]1)C2.O=C(O)C(F)(F)F`, `COc1cccc(S(=O)(=O)N2CCCc3c(OC)nn(C)c3C2)c1` is higher in “Percent Effect” value: -9.086% for the first, -0.459% for the second.

Compared with `C=Cc1cccc(CN2CCCn3nc(CNS(C)(=O)=O)cc3C2)c1`, `COCc1ncn2c1CN(S(=O)(=O)c1cccc(OC)c1)CC2` is lower in “Percent Effect” value: 10.79% for the first, 5.522% for the second.

First: O=C1C(Sc2cnn[nH]2)CCCN1c1ccccc1F (stereo not given)
Second: O=c1[nH]cnc2c1CCN(S(=O)(=O)c1ccc(Cl)cc1)C2
The “Percent Effect” value of the first is lower: -1.507% for the first, 81.06% for the second.

Going from `Cc1n[nH]c(C2CN(Cc3csc(C4CC4)n3)CCO2)n1` (stereo not given) to `CCc1nc(C2CCCN2Cc2nc(C3CC3)no2)no1` (stereo not given), the “Percent Effect” value rises from -12.76% to -2.971%.

Going from `Cc1ccc(Oc2ncccc2C(=O)N(C)CCCN(C)C)c(C)c1` to `Cc1ccc(Oc2ncccc2C(=O)N(C)CCCN(C)C)cc1`, the “Percent Effect” value falls from 137.8% to 116.5%.

Compared with `COCCOc1ncccc1C(=O)N(C)c1ccc(OC)c(OC)c1`, `CCOc1ncccc1C(=O)N(C)Cc1ncc(C)c(OC)c1C` is lower in “Percent Effect” value: -8.68% for the first, -9.581% for the second.

First: Cc1ccc(Oc2ncccc2C(=O)N(C)CC2OCCO2)c(C)c1
Second: Cc1ccc(Oc2ncccc2C(=O)O)c(C)c1
The “Percent Effect” value of the first is higher: 132.9% for the first, 113.8% for the second.

Going from `CC(C)CC(CNC(=O)c1cccnc1Oc1cccnc1)N(C)C` (stereo not given) to `CC(O)CN(C)C(=O)Nc1ccn(-c2cccc(C(F)(F)F)c2)n1` (stereo not given), the “Percent Effect” value rises from -29.76% to -1.587%.

First: Cc1ccc(OCCN(C)Cc2nccn2C)c(C)c1
Second: COc1ccc(CN2C[C@@H]3OCC(=O)N(Cc4nccn4C)[C@@H]3C2)cc1
The “Percent Effect” value of the first is higher: 1.849% for the first, -2.723% for the second.

First: O=S(=O)(CCSc1nccn1C1CC1)c1ccccc1
Second: O=C(NCCc1c[nH]cn1)c1ccc2c(c1)C(=O)N(C1CC1)C2=O
The “Percent Effect” value of the first is lower: 2.896% for the first, 25.9% for the second.

Compared with `Cc1cnn(CCNCC(=O)NC2(C#N)CCCC2)c1`, `CC(=O)NCCc1ncnn1-c1ccc(F)c(Cl)c1` is lower in “Percent Effect” value: 1.433% for the first, -4.574% for the second.

First: COc1ccccc1CC(=O)NC(CC(=O)O)c1ccc(F)cc1 (stereo not given)
Second: CCOCCOc1ccc(S(=O)(=O)N2CCc3c(nc[nH]c3=O)C2)cc1
The “Percent Effect” value of the first is lower: 7.485% for the first, 99.77% for the second.

First: O=c1[nH]cnc2c1CCN(S(=O)(=O)c1ccc(OC(F)(F)F)cc1)C2
Second: O=c1[nH]cnc2c1CCN(S(=O)(=O)c1cccc(OC(F)(F)F)c1)C2
The “Percent Effect” value of the first is lower: 93.77% for the first, 122.9% for the second.

Compared with `Cc1nc2n(n1)CCN(S(=O)(=O)c1ccc(OC(F)(F)F)cc1)C2`, `CCOCc1ncn2c1CN(S(=O)(=O)c1ccc(OC)cc1)CC2` is higher in “Percent Effect” value: -10.24% for the first, 3.877% for the second.

Going from `CCOCc1cncc2c1CCN(S(=O)(=O)c1ccc(C)cc1)C2` to `CN(C)c1ncnc2c1CCN(S(=O)(=O)c1cccc(Cl)c1Cl)C2`, the “Percent Effect” value falls from 7.269% to -2.011%.

Compared with `CN(C)c1ncnc2c1CCN(S(=O)(=O)c1ccccc1C(F)(F)F)C2`, `CC(C)(C)c1nc(CN2CCCC2CCc2ccccc2)no1` (stereo not given) is lower in “Percent Effect” value: 15.95% for the first, 0.152% for the second.

First: Cc1cc(-c2ccc(C(C)N3CCOCC3)cc2)cnc1N (stereo not given)
Second: CCc1nc(C2CCCN2Cc2nc3ccccc3o2)no1 (stereo not given)
The “Percent Effect” value of the first is higher: 25.58% for the first, -3.272% for the second.

Going from `Cc1nn(C)c(C)c1C1CCCN1Cc1noc(C2CC2)n1` (stereo not given) to `Cn1cccc1C1CCCN1Cc1noc(C(C)(C)C)n1` (stereo not given), the “Percent Effect” value rises from 0.5745% to 89.29%.

Going from `CCn1c(C2CCCN2Cc2noc(C(C)(C)C)n2)nc2ccccc21` (stereo not given) to `CC(C)(C)c1nc(CN2CCCC2c2nnc3ccccn23)no1` (stereo not given), the “Percent Effect” value falls from 117.3% to 104.6%.

Going from `CCc1nc(C2CCCN2Cc2noc(Cc3ccccc3)n2)no1` (stereo not given) to `O=C(OCc1ccccc1)C1CCCN1Cc1nc(C2CC2)no1` (stereo not given), the “Percent Effect” value rises from -2.758% to 13.28%.

Going from `c1ccn2c(C3CCCN3Cc3nc(C4CC4)no3)nnc2c1` (stereo not given) to `COc1cccc2c1N(Cc1noc(C(C)(C)C)n1)CCC2`, the “Percent Effect” value falls from 89.02% to 5.292%.
